High-throughput results: PubChem BioAssay, National Center for Advancing Translational Sciences (NCATS)
This is a sample that favours compounds with a hit; in the whole collection about 8.1% have one here.
ELG1 DNA repair – inhibitors of ELG1-dependent DNA repair in HEK293T cells. HEK293T ELG1-luciferase reporter, luminescence, 16 h; DNA damage induced by 5-fluorouridine. Potency, µM (highest dose often 46.1 µM), most hits filed as inhibitors. 2.3% of 330,000 active. AID 504467; note: nearly all actives have a fitted effect of over 55% in size
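Quantitative HTS, concentration-response format. 2,000 cells/well co-treated with 5-fluorouridine and compound, 16 hr in 5% CO2 at 37 °C; ONE-Glo luminescence read after 30 min.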
KB-3-1 cytotox – KB-3-1 parental cell cytotoxicity; AID 1347075; Potency, µM (series often up to 46.1 µM), usual class: cytotoxic; 1.4% of 400,000 active; KB-3-1 viability, CellTiter-Glo ATP luminescence, 72 h; note: nearly all actives have a fitted effect of over 60% in size
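Cytotoxicity measured as CellTiter-Glo luminescence after 72 h at 37 C. Compound titrations were pinned onto drug-naive KB-3-1 parental adenocarcinoma cells grown in DMEM with 10% FBS, and normalized data fitted to concentration-response curves.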
KB-V1 MDR tox – kills drug-selected multidrug resistant KB-V1 cells. KB-V1 MDR cells viability, CellTiter-Glo, 72 h. 3.4% of 400,000 active. Potency, µM (doses to about 46.1 µM), hits mostly cytotoxic. AID 1347076; note: nearly all actives have a fitted effect of over 60% in size
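KB-V1 MDR subline cells in DMEM (phenol-red free, 10% FBS) exposed to compounds in qHTS concentration series for 72 h at 37 degrees C. Viability read by CellTiter-Glo luminescence; concentration-effect curves fitted after normalization and correction.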
SW480 rereplic – DNA re-replication induction in SW480 cells; SW480 DNA re-replication, Hoechst DNA content imaging, 48 h; Potency, µM (titrated, usually from 46.1 µM), usual class: activators; 1.8% of 340,000 active; note: nearly all actives have a fitted effect of over 55% in size
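First, 250 cells per well were seeded. Next, compound or vehicle (23 nL) was pinned in, plates sat 48 hr at 37 C. Finally Hoechst was added for 40 min before fluorescence scanning.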
MCF10A rerep – induces DNA re-replication in MCF 10a normal breast cells. 2.9% of 350,000 active. MCF 10A DNA re-replication, Hoechst nuclear intensity, 48 h. Potency, µM (highest dose often 46.1 µM), actives largely listed as activators; note: nearly all actives have a fitted effect of over 50% in size
Hits are given with their value; . = inactive; ? = inconclusive; / = no result given; [ ] = dose if it differs, or a comment. Calls come from the whole dose curve; as a rule, active = well fitted curve in the direction sought with a large enough effect; inconclusive = small, poorly fitted or top-dose-only effect, or another doubt; inactive = no such curve, though single readings can be large; an effect the other way counts as inactive or inconclusive.

SMILES	ELG1 DNA repair	KB-3-1 cytotox	KB-V1 MDR tox	SW480 rereplic	MCF10A rerep
O=C(COCc1cc(-c2ccc(F)cc2)on1)Nc1cccc(Cl)c1Cl	/	.	.	/	/
CCOC(=O)c1c(NC(=O)N/N=C/c2ccc(O)c(OC)c2)sc(C(C)=O)c1C	4.6µM	/	/	/	/
COC(=O)[C@@]12C[C@@H](CC(=O)N3CCN(C(=O)C4CC4)CC3)C(=O)N(Cc3ccccc3)C1=CCC(C)(C)C2	/	.	?	/	/
Cc1ccsc1C(=O)N1CCCC(CCC(=O)N2CCN(c3ccccn3)CC2)C1 (stereo unspecified)	?	.	?	.	6.5µM
COc1ccc(S(=O)(=O)N2CCCC2CNC(=O)C(=O)NC2CCCC2)cc1 (stereo unspecified)	/	.	.	/	/
COc1ccc2nc(NC(=O)C3CC(=O)N(c4ccc5c(c4)OCCO5)C3)sc2c1 (stereo unspecified)	?	.	.	.	.
CCCCC(=O)N(C)c1c(C)nc2ccc(C(=O)N3CCNC(=O)C3)cn12	/	.	.	/	/
CCCc1nc(-c2cc3ccc(C)cc3[nH]c2=O)no1	?	.	11.6µM	.	.
COc1ccc(CN(Cc2ccccn2)C(=O)CN2C(=O)C(C)Oc3ccccc32)cc1 (stereo unspecified)	?	.	2.1µM	.	.
COc1ccc(CC(=O)N2CCC(CCC(=O)Nc3ccccc3)CC2)cc1	.	/	/	.	23µM
Cc1c(-c2ccccc2)sc2nc[nH]c(=S)c12	.	?	12µM	.	.
COc1ccc(OC)c(/C=C/C(=O)Nc2ccc3c(c2)CCC3)c1	.	.	16.4µM	.	.
CCCCCCc1cc2cc(S(=O)(=O)c3ccc(F)cc3)c(=O)oc2cc1O	.	.	?	4.61µM	2.31µM
Cc1ncc([N+](=O)[O-])n1CC(=O)Nc1ccc(F)cc1F	.	.	.	.	.
C[C@H](CO)N1C[C@H](C)[C@H](CN(C)C(=O)Nc2cccc(F)c2)Oc2cc(C#CC3(O)CCCC3)ccc2S1(=O)=O	/	.	.	/	/
Cc1ccc(C)c(S(=O)(=O)N2CCN(C(=O)CCNS(=O)(=O)c3ccc(C)c(C)c3)CC2)c1	?	?	2.9µM	.	.
Cc1ccccc1C(=O)Nc1ccc(Cl)cn1	?	?	?	?	.[0.0737 µM]
Fc1ccc(CNc2ncnc3nc[nH]c23)cc1	/	?	.	/	/
O=C1CS/C(=N/N=C/c2c[nH]c3ccccc23)N1	.	.	.	.	18µM
O=C(C[N+]1(CCO)CCOCC1)c1ccc2ccccc2c1	/	.	.	/	/
CC1CCc2sc3ncn4nc(C(=O)NCc5ccco5)nc4c3c2C1 (stereo unspecified)	.	.	6.5µM	.	.
Cc1ccc2nc(-c3ccncc3)c(NC3CCCCC3)n2c1	?	?	21µM	.	.
NS(=O)(=O)c1ccc(CCNc2nc3c(-c4cccc(F)c4)nnn3c3ccccc23)cc1	2.6µM	.	.	?	?
C=CCCCCCCCCC(=O)OC	/	/	/	.	.
COC(=O)Cc1cc(=O)oc2cc(O)ccc12	.	.	.	18µM	16µM
SMILES	ELG1 DNA repair	KB-3-1 cytotox	KB-V1 MDR tox	SW480 rereplic	MCF10A rerep
Oc1c(C(Nc2cccnc2)c2ccc(C(F)(F)F)cc2)ccc2cccnc12 (stereo unspecified)	/	.	.	/	/
COc1ccc(CCC(C)NC2CCCCCCC2)cc1 (stereo unspecified)	.	.	?	?	?
Cc1ccc2cc(CN(c3ccccc3)S(=O)(=O)c3ccccc3)c(=O)[nH]c2c1	.	.	.	.	.
N/C(=N/OC(=O)c1ccccc1Cl)c1ncc([N+](=O)[O-])s1	?	23.1µM	?	?	?
CCc1ccc(-c2csc(-c3cc4cc(Br)ccc4oc3=O)n2)cc1	/	.	.	/	/
Cc1cc(C(C)(C)C)cc(C)c1COC(=O)c1cccnc1	.	.	.	.	?
CS(=O)(=O)N1CCN(Cc2cc3nc(-c4cccc5[nH]ncc45)nc(N4CCOCC4)c3s2)CC1	/	5.01µM	?	/	/
COCCCn1c(=N)c(C(=O)NCc2ccco2)cc2c(=O)n3ccccc3nc21	/	.	.	/	/
Cc1cc(C)n2nc(SCC(=O)Nc3ccc(F)cc3[N+](=O)[O-])nc2n1	.	.	20.6µM	.	.
Cc1ccc(C)c(N2CCN(C(=O)C3CCN(c4nc5ccc(C)cc5[nH]4)CC3)CC2)c1	/	.	.	/	/
COc1cc(C(=O)Nc2ccc3c(c2)ncn3C)cc(OC)c1OC	?	?	?	?	3.7µM
CCOc1cc(C#N)ccc1OCC(=O)N1CCN(C(=O)c2cccs2)CC1	.	.	.	.	.
Cc1cc(C)c(OCC(=O)Nc2ccccc2N2CCCCC2)c(C)c1	.	.	16µM	?	.
CCCCc1ccc2nc(NC(=O)OC)[nH]c2c1	/	/	/	0.13µM	?
Cc1ccccc1Cn1nnc(C(=O)Nc2cccc(C)c2C)c1N	?	?	13µM	.	15µM
CCCCOc1c(Cl)cc(CNC(C)(C)CO)cc1OCC	.	.	.	.	.
COc1ccccc1CNC(=O)c1ccccc1C(=O)NC(CC(C)C)C(=O)NCc1ccccc1OC (stereo unspecified)	20.6µM	.	.	.	.
COc1cc(Cl)c(C)cc1NC(=O)NC1COc2ccccc2C1 (stereo unspecified)	/	.	.	/	/
Cc1cc(C)n2c(=O)c3ccc(Cl)cc3nc2c1C#N	.	.	.	?	?
COc1ccc2oc(=O)c(C(=O)NCc3ccccc3)cc2c1	.	.	.	.	.
O=C1NC[C@H](CCCCN2C[C@@H](Cc3ccccc3)N(Cc3ccccc3)C(=O)C2=O)N(CCC2CCCCC2)C1=O	/	.	.	/	/
CCN1CCC(N(Cc2ccc3c(c2)OCO3)C(=O)Nc2cc(F)ccc2F)CC1	/	.	.	/	/
COC(=O)c1c(C)nc2ccccc2c1C(=O)O	.	.	.	.	.
CC(C)c1nc(N2CCN(C(=O)c3ccco3)CC2)c2c3c(sc2n1)CCCC3	?	.	.	.	.
